From PubChem BioAssay (NCI)
This is part of a sample that, as a whole, favours compounds with a hit. Of some 79,000 tested, about 15% had one in any assay. Calls of active or inactive are those of the source. Rule as the data show it: active = growth inhibition above about 70%; inactive = the rest.

Key:
[1] = NCI Yeast Anticancer Drug Screen. Data for the rad52 strain (AID 147);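 also: 0% = growth of vehicle-treated control cultures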; conditions: S. cerevisiae rad52 mutant growth inhibition, stronger effect = higher value
Method in brief: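 Read-out: growth inhibition versus vehicle-treated controls. Cells were a DNA repair-deficient yeast strain treated with compounds.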

[2] = NCI Yeast Anticancer Drug Screen. Data for the wt1 strain (AID 149);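 also: 0% = growth of vehicle-treated wt1 cultures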; conditions: S. cerevisiae wt1 strain (SPY 50644) growth inhibition, stronger effect = higher value
Method in brief: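 Yeast wt1 strain exposed to compounds; growth inhibition measured relative to vehicle-treated controls.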

[3] = NCI Yeast Anticancer Drug Screen. Data for the rad50EPP+ strain (AID 151);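 also: 0% = growth of vehicle-treated control cultures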; conditions: S. cerevisiae rad50 mutant strain, stronger effect = higher value
Method in brief: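 Growth inhibition read against vehicle controls in rad50EPP+ yeast, a strain altered in DNA damage repair, after compound exposure.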

[4] = NCI Yeast Anticancer Drug Screen. Data for the rad50 strain (AID 155);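 also: 0% = growth of vehicle-only cultures of the same strain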; conditions: S. cerevisiae rad50 strain growth inhibition, stronger effect = higher value
Method in brief: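 Yeast carrying a defined DNA repair defect were exposed to test compounds, and growth was compared with vehicle-treated controls to give percent inhibition.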

[5] = NCI Yeast Anticancer Drug Screen. Data for the mec2-1 strain (AID 157); conditions: S. cerevisiae mec2-1 strain, stronger effect = higher value
Method in brief: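 Yeast mec2-1 mutant treated with compound. Readout: growth inhibition vs vehicle controls.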

[6] = NCI Yeast Anticancer Drug Screen. Data for the rad14 strain (AID 159);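 also: 0% = growth of vehicle-treated control cultures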; conditions: S. cerevisiae rad14 strain growth inhibition, stronger effect = higher value
Method in brief: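 Yeast cells carrying a defined DNA-repair defect were exposed to compounds, and growth inhibition was calculated relative to vehicle-treated control cultures.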

[7] = NCI Yeast Anticancer Drug Screen. Data for the sgs1 mgt1 strain (AID 161);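 also: 0% = growth of cultures given vehicle only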; conditions: S. cerevisiae sgs1 mgt1 strain, stronger effect = higher value
Method in brief: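 Read-out: growth inhibition vs vehicle controls. Cells: mutant yeast strain deficient in DNA damage repair.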

[8] = NCI Yeast Anticancer Drug Screen. Data for the CLN2oe strain (AID 163);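 also: 0% = growth of vehicle-only control cultures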; conditions: S. cerevisiae CLN2oe strain, stronger effect = higher value
Method in brief: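 Read-out: yeast growth inhibition, expressed relative to vehicle-only controls. The strain bears an engineered cell-cycle alteration.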

[9] = NCI Yeast Anticancer Drug Screen. Data for the cln2 rad14 strain (AID 165);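 also: 0% = growth equal to vehicle treated cultures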; conditions: S. cerevisiae cln2 rad14 strain, stronger effect = higher value
Method in brief: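 cln2 rad14 yeast strain; compound exposure; growth inhibition read vs vehicle controls.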

[10] = NCI Yeast Anticancer Drug Screen. Data for the bub3 strain (AID 167); conditions: S. cerevisiae bub3 mutant strain, stronger effect = higher value
Method in brief: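 Compounds were applied to a genetically altered yeast strain carrying a cell-cycle control defect. Growth inhibition was scored against vehicle-treated controls.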

[11] = NCI Yeast Anticancer Drug Screen. Data for the wt2 strain (AID 169);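 also: 0% = growth of vehicle-treated yeast cultures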; conditions: S. cerevisiae wt2 strain growth inhibition, stronger effect = higher value
Method in brief: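 Read-out: growth inhibition versus vehicle-treated control cultures after compound exposure of the yeast strain.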

[12] = NCI Yeast Anticancer Drug Screen. Data for the mlh1 strain (AID 171);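 also: 0% = growth of vehicle-treated control cultures of the same strain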; conditions: S. cerevisiae mlh1 strain growth inhibition, stronger effect = higher value
Method in brief: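 Read-out: growth inhibition versus vehicle controls. Strain: engineered yeast with a defined DNA repair or cell cycle defect, compound-treated.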

[13] = NCI Yeast Anticancer Drug Screen. Data for the sgs1 strain (AID 173);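 also: 0% = growth of vehicle-only control cultures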; conditions: S. cerevisiae sgs1 mutant, stronger effect = higher value
Method in brief: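 Read-out: yeast growth inhibition relative to vehicle controls, following compound exposure of a strain with a defined DNA repair/cell cycle alteration.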

[14] = NCI Yeast Anticancer Drug Screen. Data for the mlh1 rad18 strain (AID 175); conditions: S. cerevisiae mlh1 rad18 strain growth inhibition, stronger effect = higher value
Method in brief: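 Yeast w/ defined DNA-repair lesions; compound exposure; growth vs vehicle controls → % inhibition.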

[15] = NCI Yeast Anticancer Drug Screen. Data for the rad18 strain (AID 177); conditions: S. cerevisiae rad18 mutant growth inhibition, stronger effect = higher value
Method in brief: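 Readout: growth inhibition vs vehicle controls. Cells: genetically altered yeast strain, DNA repair defect.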

[16] = at 5.0 µM (retest, dose inferred, filed as 0.5)
[17] = at 50.0 µM (retest, dose inferred, filed as 5.0)

Measured: growth inhibition

Cc1ccc(S(=O)(=O)N/N=C/C2(c3ccccc3)c3ccccc3-c3ccccc32)cc1
inactive: [1]; at 1.2 µM 41% | [1]; at 3.7 µM 45% | [2]; at 1.2 µM 25% | [2]; at 3.7 µM 13% | [2]; at 11.0 µM 34% | [3]; at 1.2 µM 11% | [3]; at 3.7 µM 2% | [3]; at 11.0 µM 17% | [3]; at 33.0 µM -8% | [3]; at 100.0 µM -37% | [4]; at 1.2 µM 4% | [4]; at 3.7 µM 36% | [4]; [16] 38% | [4]; at 50.0 µM 29.5% | [5]; at 1.2 µM 25% | [5]; at 3.7 µM 15% | [5]; [16] 22% | [5]; at 11.0 µM 27% | [5]; at 50.0 µM 7.7% | [6]; at 1.2 µM 9% | [6]; at 3.7 µM 9% | [6]; at 11.0 µM 45% | [7]; [16] 31% | [7]; at 50.0 µM 33.8% | [8]; at 1.2 µM 37% | [8]; at 3.7 µM 38% | [9]; [16] 45% | [9]; at 50.0 µM 16.1% | [10]; at 1.2 µM 19% | [10]; at 3.7 µM 9% | [10]; [16] 20% | [10]; at 11.0 µM 54% | [10]; at 50.0 µM 29.1% | [10]; at 100.0 µM 62% | [11]; at 1.2 µM -8% | [11]; at 3.7 µM 18% | [12]; at 1.2 µM 21% | [12]; at 3.7 µM 7% | [12]; at 11.0 µM 30% | [12]; at 33.0 µM 61% | [13]; at 1.2 µM 16% | [13]; at 3.7 µM 15% | [13]; at 11.0 µM 45% | [15]; at 1.2 µM 50% | [15]; at 3.7 µM 52%
active: [1]; at 11.0 µM 79% | [1]; at 33.0 µM 93% | [1]; at 100.0 µM 86% | [2]; at 33.0 µM 87% | [2]; at 100.0 µM 83% | [4]; at 11.0 µM 82% | [4]; at 33.0 µM 90% | [4]; [17] 92% | [4]; at 100.0 µM 77% | [5]; at 33.0 µM 78% | [5]; [17] 93% | [5]; at 100.0 µM 84% | [6]; at 33.0 µM 86% | [6]; at 100.0 µM 86% | [7]; [17] 93% | [8]; at 11.0 µM 80% | [8]; at 33.0 µM 91% | [8]; at 100.0 µM 76% | [9]; [17] 90% | [10]; at 33.0 µM 88% | [10]; [17] 90% | [11]; at 11.0 µM 76% | [11]; at 33.0 µM 91% | [11]; at 100.0 µM 80% | [12]; at 100.0 µM 71% | [13]; at 33.0 µM 82% | [13]; at 100.0 µM 80% | [14]; [16] 79% | [14]; [17] 91% | [14]; at 50.0 µM 70.5% | [15]; at 11.0 µM 80% | [15]; at 33.0 µM 91% | [15]; at 100.0 µM 89%

Cc1ccc2occ/c(=N\Nc3ccccc3)c2c1
active: [4]; at 50.0 µM 73.8% | [7]; [17] 70% | [7]; at 50.0 µM 82.5% | [10]; [17] 70% | [10]; at 50.0 µM 87.8% | [10]; at 100.0 µM 70%
inactive: [1]; at 1.2 µM -3% | [1]; at 3.7 µM -4% | [1]; at 11.0 µM 8% | [1]; at 33.0 µM 33% | [1]; at 100.0 µM 39% | [2]; at 1.2 µM 2% | [2]; at 3.7 µM -5% | [2]; at 11.0 µM 4% | [2]; at 33.0 µM 11% | [2]; at 100.0 µM 16% | [3]; at 1.2 µM 1% | [3]; at 3.7 µM -3% | [3]; at 11.0 µM 4% | [3]; at 33.0 µM 58% | [3]; at 100.0 µM 55% | [4]; at 1.2 µM 5% | [4]; at 3.7 µM -7% | [4]; [16] -16% | [4]; at 11.0 µM 6% | [4]; at 33.0 µM 57% | [4]; [17] 31% | [4]; at 100.0 µM 58% | [5]; at 1.2 µM -4% | [5]; at 3.7 µM -4% | [5]; [16] -11% | [5]; at 11.0 µM -2% | [5]; at 33.0 µM 17% | [5]; [17] 23% | [5]; at 50.0 µM 52.7% | [5]; at 100.0 µM 24% | [6]; at 1.2 µM -2% | [6]; at 3.7 µM -2% | [6]; at 11.0 µM -4% | [6]; at 33.0 µM 39% | [6]; at 100.0 µM 45% | [7]; [16] -1% | [8]; at 1.2 µM -9% | [8]; at 3.7 µM -7% | [8]; at 11.0 µM 5% | [8]; at 33.0 µM -1% | [8]; at 100.0 µM 12% | [9]; [16] -21% | [9]; [17] -23% | [9]; at 50.0 µM -23.1% | [10]; at 1.2 µM -4% | [10]; at 3.7 µM -4% | [10]; [16] -4% | [10]; at 11.0 µM -4% | [10]; at 33.0 µM 64% | [11]; at 1.2 µM -2% | [11]; at 3.7 µM -4% | [11]; at 11.0 µM 7% | [11]; at 33.0 µM 55% | [11]; at 100.0 µM 57% | [12]; at 1.2 µM -1% | [12]; at 3.7 µM -5% | [12]; at 11.0 µM -1% | [12]; at 33.0 µM 59% | [12]; at 100.0 µM 63% | [13]; at 1.2 µM -1% | [13]; at 3.7 µM -4% | [13]; at 11.0 µM 4% | [13]; at 33.0 µM 53% | [13]; at 100.0 µM 57% | [14]; [16] -5% | [14]; [17] 52% | [14]; at 50.0 µM 68.3% | [15]; at 1.2 µM -2% | [15]; at 3.7 µM -1% | [15]; at 11.0 µM 7% | [15]; at 33.0 µM 62% | [15]; at 100.0 µM 64%

O=C(Nc1ccc2c(c1)Cc1c-2ccc([N+](=O)[O-])c1F)C(F)(F)F
inactive: [1]; at 1.2 µM 4% | [1]; at 3.7 µM 4% | [1]; at 11.0 µM 5% | [1]; at 33.0 µM 5% | [1]; at 100.0 µM 3% | [2]; at 1.2 µM 2% | [2]; at 3.7 µM 3% | [2]; at 11.0 µM 7% | [2]; at 33.0 µM 4% | [2]; at 100.0 µM 3% | [3]; at 1.2 µM 9% | [3]; at 3.7 µM 0% | [3]; at 11.0 µM 6% | [3]; at 33.0 µM 11% | [3]; at 100.0 µM 20% | [4]; at 1.2 µM 2% | [4]; at 3.7 µM 4% | [4]; [16] 2% | [4]; at 11.0 µM 4% | [4]; at 33.0 µM 3% | [4]; [17] 11% | [4]; at 50.0 µM 2.95% | [4]; at 100.0 µM 4% | [5]; at 1.2 µM -1% | [5]; at 3.7 µM 0% | [5]; [16] -17% | [5]; at 11.0 µM -1% | [5]; at 33.0 µM 1% | [5]; [17] -11% | [5]; at 50.0 µM 1.35% | [5]; at 100.0 µM 2% | [6]; at 1.2 µM 1% | [6]; at 3.7 µM 1% | [6]; at 11.0 µM 0% | [6]; at 33.0 µM 2% | [6]; at 100.0 µM 2% | [7]; [16] 23% | [7]; [17] 19% | [7]; at 50.0 µM -3.05% | [8]; at 1.2 µM -2% | [8]; at 3.7 µM -3% | [8]; at 11.0 µM -4% | [8]; at 33.0 µM -11% | [8]; at 100.0 µM -4% | [9]; [16] 4% | [9]; [17] 7% | [9]; at 50.0 µM -10.7% | [10]; at 1.2 µM -2% | [10]; at 3.7 µM 1% | [10]; [16] -4% | [10]; at 11.0 µM 1% | [10]; at 33.0 µM 1% | [10]; [17] 12% | [10]; at 50.0 µM 8.35% | [10]; at 100.0 µM -4% | [11]; at 1.2 µM 2% | [11]; at 3.7 µM 0% | [11]; at 11.0 µM 2% | [11]; at 33.0 µM 2% | [11]; at 100.0 µM 0%
